Rows were chosen to be rich in hits. Some 0.92% of all compounds tested hit in one or more screens of this group.
Mtb hypoxia inh: reduces hypoxia-regulated biosensor signal in M. tuberculosis; fluorescence inhibition, % (test concentration not listed); M. tuberculosis hypoxia-regulated fluorescent reporter, fluorescence; 300,000 tested, 0.1% active; in the data active = fluorescence inhibition mostly above about 23%, no sharp cut-off; inactive = mostly below about 17%
RecA intein inh: inhibitors of M. tuberculosis RecA intein splicing | cell-free RecA intein splicing, fluorescence | P9WHJ3 | 290,000 tested, 0.75% active | inhibition, % (concentration not given with the values); in the data active = inhibition above about 30%;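 also: 0% = vehicle wells and 100% = reference inhibitor control wells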
Mtb betalactam: beta-lactam sensitization of Mtb H37Rv; M. tuberculosis H37Rv growth with meropenem, percent inhibition; inhibition, % at 25 µM; 330,000 tested, 0.27% active;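 also: growth measured after seven days incubation then overnight dye step; 0% = bacteria only wells and 100% = bacteria with antibiotic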
Mtb UGM inh: Mtb UDP-galactopyranose mutase inhibition; AID 504406; inhibition, % at 10 µM; 320,000 tested, 0.06% active; purified UGM, fluorescence polarization probe displacement; P9WIQ1; in the data active = inhibition above about 10%, passing the limit was not always enough
Target sequence (P9WIQ1 whole entry, looked up): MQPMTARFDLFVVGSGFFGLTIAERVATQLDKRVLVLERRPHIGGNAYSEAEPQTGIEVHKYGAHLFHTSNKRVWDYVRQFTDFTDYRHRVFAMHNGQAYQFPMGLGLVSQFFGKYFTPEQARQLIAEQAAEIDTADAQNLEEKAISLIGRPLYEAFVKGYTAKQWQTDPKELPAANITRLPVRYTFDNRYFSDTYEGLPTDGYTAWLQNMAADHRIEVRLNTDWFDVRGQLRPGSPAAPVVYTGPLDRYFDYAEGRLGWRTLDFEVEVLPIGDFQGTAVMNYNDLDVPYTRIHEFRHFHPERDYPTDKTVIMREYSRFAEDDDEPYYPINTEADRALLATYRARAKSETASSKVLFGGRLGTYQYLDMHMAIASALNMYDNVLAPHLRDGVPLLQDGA
FadD28 binding: blocks FadD28 binding to the bisubstrate probe; fluorescence polarization; inhibition, % at 12.5 µM; 360,000 tested, 0.22% active; in the data active = inhibition above about 8.5%, passing the limit was not always enough
Rv3671c protease: inhibits the M. tuberculosis serine protease Rv3671c | P9WHR9 | inhibition, % at 5.96 µM | 320,000 tested, 0.048% active; in the data active = inhibition above about 38%;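 also: extracellular domain of Rv3671c used as enzyme; 0% = enzyme with DMSO and 100% = no enzyme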
GFP chromophore: counter-screen: blocks GFP chromophore formation | EC50, µM | 2,100 tested, 83% active | cell-free GFP chromophore formation, fluorescence | shares compounds with RecA intein inh
* = called active by the depositor; ? = inconclusive; . = no result shown. Unless noted, no rule for the calls is given here.

SMILES | Mtb hypoxia inh | RecA intein inh | Mtb betalactam | Mtb UGM inh | FadD28 binding | Rv3671c protease | GFP chromophore
CCCN(C(=O)Cn1ncc2c([nH]c3ccccc32)c1=O)c1ccccc1C | 8 | -1 | 2 | 0 | 0 | 1 | .
NNc1nc2c(F)cc(F)cc2s1 | . | -2 | 82 | 4 | 1 | 11 | .
COc1ccc(NC(=O)Cc2ccccc2)cn1 | -7 | 1 | -4 | 1 | 0 | 2 | .
Cc1nc(C)c(C(=O)NNS(=O)(=O)c2ccc([N+](=O)[O-])cc2)s1 | 10 | 0 | 4 | 1 | -2 | -5 | .
Cc1cccc(CS(=O)(=O)c2ncc(Cl)c(C(=O)NCc3ccc4c(c3)OCO4)n2)c1 | -2 | 51* | 4 | 1 | -3 | -1 | 11*
O=C(NC1(O)C(=O)c2ccccc2C1=O)c1c(Cl)cccc1Cl | 2 | 34* | 62 | 3 | 2 | -129 | 36*
N#C[C@H]1[C@H](c2ccccc2)[C@](C#N)(C(=O)c2ccccc2)[C@@H]2C=Cc3ccccc3N21 | . | 53* | . | . | . | . | 23*
COCCn1c(SCc2ccc(Cl)cc2)nc2c1c(=O)[nH]c(=O)n2C | -12 | -1 | -14 | 0 | -2 | 6 | .
COc1ccc(/C=C2\Oc3cc(OCC(=O)N4CCC[C@H]4C(=O)O)ccc3C2=O)c(OC)c1 | . | -2 | -3 | -2 | -4 | -8 | .
Cc1[nH]nc2c1C(c1ccoc1)C(C#N)=C(N)O2 (stereo not drawn) | 4 | 84* | -3 | 2 | -3 | 1 | 18*
CC(=O)N1CCC2(CC1)C(C#N)=C(N)Oc1c2sc2nc(C)cc(C)c12 | 7 | 3 | -9 | -1 | -2 | 7 | .
Cc1[nH][nH]c(=O)c1C(c1ccc(O)c(Br)c1)c1c(C)[nH][nH]c1=O | 17 | 98* | -2 | 1 | -1 | -3 | 0.46*
CC(=O)Nc1ccc(-c2sc(Nc3ccccc3)n[n+]2C)cc1 | 6 | 0 | 7 | 4 | -4 | -11 | .
CN1CCC(OC(=O)COc2ccccc2)CC1 | 14 | 0 | 3 | 0 | -3 | 4 | .
Cc1ccccc1-c1cc2c(nn1)-c1ccccc1C2=O | 0 | 75* | 97 | -2 | -1 | -100 | 13*
Cc1ccc(Nc2ccc(N)cc2S(=O)(=O)O)cc1 | 3 | 2 | -4 | 0 | 85* | -2 | .
Cc1cc(=O)n(-c2ccc(C(=O)O)cc2)[nH]1 | 6 | 94* | -5 | 1 | -2 | -138 | 2.8*
COc1ccc(NC(=O)c2ccc(NC3CC(=O)N(c4ccc(C)cc4C)C3=O)cc2)cc1 (stereo not drawn) | -1 | 0 | -3 | 0 | -1 | -14 | .
O=C(CSc1nnc2ccccn12)NNC(=O)c1ccc([N+](=O)[O-])cc1 | 4 | -1 | 72 | -2 | -3 | -2 | .
CC(=O)N1CCC2(CC1)C(C#N)=C(N)Oc1n[nH]c(C)c12 | 10 | 79* | ? | -3 | -1 | -2 | 15*
CC(=O)NCCn1c(SCC(=O)NCc2ccco2)nc2ccccc2c1=O | 0 | 67* | 10 | -2 | -2 | 0 | 25*
COc1ccc(/C=C2/SC(=S)N(CCCC(=O)Nc3cccc(O)c3)C2=O)cc1 | 1 | 38* | 0 | -4 | -2 | -12 | >38
O=c1c(Cl)c(Nc2cccc(Cl)c2)cnn1-c1nc2ccccc2s1 | 4 | 1 | ? | 1 | 0 | -5 | .
CSc1ccc(C(c2c(C)[nH][nH]c2=O)c2c(C)[nH][nH]c2=O)cc1 | . | 98* | 7 | 2 | -4 | -17 | 0.57*
CCN(CCCNC(=O)c1ccc(N2CCCC2=O)cc1)c1cccc(C)c1 | . | -2 | 3 | 1 | -1 | 3 | .
SMILES | Mtb hypoxia inh | RecA intein inh | Mtb betalactam | Mtb UGM inh | FadD28 binding | Rv3671c protease | GFP chromophore
O=C(Nc1ccccc1)C1=C(c2ccccc2)S(=O)(=O)CCS1(=O)=O | 1 | 94* | . | . | -2 | . | 1.5*
COC(=O)c1ccc(C(=O)OC)c(-n2c(=O)c3ccccc3c3ccccc3c2=O)c1 | 18 | 40* | 5 | 0 | -1 | -11 | 25*
Cc1ccc(NC2=CC(=O)C(=O)c3ccccc32)cc1 | . | 54* | 99 | 1 | 0 | -65 | 1.2*
C/C=C1\NC(=O)[C@H](C)NC(=O)[C@@H](NC(=O)[C@@H](Cc2ccc(O)cc2)NC(=O)[C@@H](NC(=O)/C(C)=C/C)C(C)C)[C@@H](C)OC(=O)[C@H](CCCCc2ccc(O)cc2)NC(=O)[C@@H](CCC(=O)OC)NC1=O | . | . | . | . | -4 | . | .
Cc1ccc(C(c2c(C)[nH][nH]c2=O)c2c(C)[nH][nH]c2=O)cc1 | 13 | 98* | 7 | -1 | -2 | -6 | 0.54*
CC(=O)Oc1c(/C=C(\C#N)C(N)=O)[nH]c2ccccc12 | -12 | 74* | . | . | -1 | . | 0.054*
CC(C)N(C(=O)[C@H]1C[C@H](CC(=O)NCc2cccc(C(F)(F)F)c2)C(=O)N2CCc3c([nH]c4ccc(Cl)cc34)[C@]12C)C(C)C | -8 | . | . | . | -4 | . | .
Cc1ccc(C(=O)NCC#N)cc1 | 1 | -1 | 3 | 4 | -2 | -2 | .
COc1ccc(C(O)c2nccc3cc(OC)c(OC)cc23)cc1OC (stereo not drawn) | 12 | 53* | -11 | -2 | 0 | -16 | 25*
O=C(Nc1ccno1)Nc1ccc(Cl)cc1Cl | 58* | -1 | 6 | 0 | -2 | 5 | .
O=C1C(Cl)=C(NCCN2CCCCC2)C(=O)c2ccccc21 | 25 | 48* | 63 | 2 | -2 | -46 | 26*
Cc1ccc(-c2cc3c(nn2)-c2ccccc2C3=O)cc1 | 0 | 12 | 59 | 2 | -3 | 5 | .
Cc1cc(C)nc(NS(=O)(=O)c2ccc(N)cc2)n1 | 6 | -3 | -1 | -3 | -2 | 2 | .
O=S(=O)(Nc1ncccn1)c1ccc(NC(=S)Nc2ccccc2)cc1 | 12 | -4 | 0 | 0 | -2 | 2 | .
COc1ccc(C2CC(=O)N(CCCN(C)CCc3ccc(OC)c(OC)c3)C2)cc1 (stereo not drawn) | 16 | 2 | -2 | -1 | -1 | -5 | .
CCCc1nn(-c2ccccc2)c2c1C(c1cccs1)C(C#N)=C(N)O2 (stereo not drawn) | 2 | 67* | 4 | 1 | -1 | 6 | 16*
O=C(N1CCOCC1)C(F)(F)C(=O)N1CCOCC1 | . | -2 | -2 | 3 | 0 | -14 | .
Cc1ncc(C[n+]2ccc(C)c(C)c2)c(N)n1 | 1 | -4 | -1 | 2 | -1 | 3 | .
O=C(Nc1ccccc1C(=O)NN=Cc1ccccc1)c1ccco1 | 8 | . | . | . | . | . | .
CC(C)c1[nH]nc2c1C(c1ccc(OC(=O)c3ccco3)cc1)C(C#N)=C(N)O2 (stereo not drawn) | 2 | 46* | 99 | -3 | -1 | -6 | 20*

Source: PubChem (several laboratories)
